# Data published in the supplement of paper PMC9023506.
# Counter-ions that a name gives are not always drawn.
# System: Danio rerio larvae (5 dpf)
# Experiment: optomotor response to red moving lines, difference vs DMSO (percentage points (treated minus DMSO)); higher = more of the behaviour than the DMSO vehicle control
# Conditions: 10 µM; exposure time: 3 h pre-incubation + 3 h imaging
# Experimental: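 5-dpf wild-type zebrafish larvae were imaged in 96-well plates. They were treated with 190 Tocris FDA-approved drugs at 10 µM (1 µl/ml DMSO) for 3 h before and 3 h during imaging at 28.5 °C, 48 larvae per drug. Automated image analysis gave % time moving and optomotor responses. Values are drug group mean minus DMSO vehicle mean (n=844), in percentage points, for 10 behaviours.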
row,Compound,optomotor response to red moving lines
1,CCc1ccc(CCOc2ccc(CC3SC(=O)NC3=O)cc2)nc1 (stereo not given) [Pioglitazone hydrochloride],-7.97
2,Cc1nc(Nc2ncc(C(=O)Nc3c(C)cccc3Cl)s2)cc(N2CCN(CCO)CC2)n1 [Dasatinib],-9.17
3,O=c1[nH]c(=O)n([C@H]2C[C@H](O)[C@@H](CO)O2)cc1C(F)(F)F [Trifluorothymidine],9.66
4,CC(C)(C#N)c1cc(Cn2cncn2)cc(C(C)(C)C#N)c1 [Anastrozole],-3.51
5,Nc1cc(N2CCCCC2)nc(N)[n+]1[O-] [Minoxidil],-13.4
6,O=C(O)c1cc(/N=N/c2ccc(S(=O)(=O)Nc3ccccn3)cc2)ccc1O [Sulfasalazine],2.01
7,C[C@@H]1C[C@H]2[C@@H]3CCC4=CC(=O)C=C[C@]4(C)[C@@]3(F)[C@@H](O)C[C@]2(C)[C@@]1(O)C(=O)CO [Dexamethasone],-2.54
8,CC(C)(C)NC(=O)[C@@H]1C[C@@H]2CCCC[C@@H]2CN1C[C@@H](O)[C@H](Cc1ccccc1)NC(=O)[C@H](CC(N)=O)NC(=O)c1ccc2ccccc2n1 [Saquinavir mesylate],-16.6
9,NC(=O)N1c2ccccc2C=Cc2ccccc21 [Carbamazepine],-0.139
10,C=CC(=O)N1CCC[C@@H](n2nc(-c3ccc(Oc4ccccc4)cc3)c3c(N)ncnc32)C1 [Ibrutinib],-1.62
11,OCc1cc(C(O)CNCCCCCCOCCCCc2ccccc2)ccc1O (stereo not given) [Salmeterol xinafoate],5
12,NS(=O)(=O)c1cc(C(=O)O)c(NCc2ccco2)cc1Cl [Furosemide],4.84
13,CC(C)(C(=O)c1cccnc1)c1cccnc1 [Metyrapone],4.83
14,C#CCN[C@@H]1CCc2ccccc21 [Rasagiline mesylate],16.9
15,C[C@]12CCC(=O)C=C1CC[C@@H]1[C@@H]2[C@@H](O)C[C@@]2(C)[C@H]1CC[C@]2(O)C(=O)CO [Hydrocortisone],13
16,Nc1ncn([C@@H]2O[C@H](CO)[C@@H](O)[C@H]2O)c(=O)n1 [5-Azacytidine],5.02
17,Nc1nc(NC2CC2)c2ncn([C@H]3C=C[C@@H](CO)C3)c2n1 [Abacavir hemisulfate],-1.56
18,CN[C@H]1CC[C@@H](c2ccc(Cl)c(Cl)c2)c2ccccc21 [Sertraline hydrochloride],21.6
19,CCCCCCCN(CC)CCCC(O)c1ccc(NS(C)(=O)=O)cc1 (stereo not given) [Ibutilide hemifumarate],10.1
20,Cc1ccccc1C(=O)Nc1ccc(C(=O)N2CCCC(O)c3cc(Cl)ccc32)c(C)c1 (stereo not given) [Tolvaptan],-7.01

row,Compound,optomotor response to red moving lines
1,CNC(=O)c1cc(Oc2ccc(NC(=O)Nc3ccc(Cl)c(C(F)(F)F)c3)cc2)ccn1 [Sorafenib],-10.7
2,CC(C)n1c(/C=C/C(O)CC(O)CC(=O)O)c(-c2ccc(F)cc2)c2ccccc21 (stereo not given) [Fluvastatin sodium],-2.5
3,CCCc1nc(C(C)(C)O)c(C(=O)O)n1Cc1ccc(-c2ccccc2-c2nnn[nH]2)cc1 [Olmesartan],-10.3
4,COc1ccc(-c2ccc3cc(C(=O)O)ccc3c2)cc1C12CC3CC(CC(C3)C1)C2 [Adapalene],-12.7
5,NC(=O)c1ncn([C@@H]2O[C@H](CO)[C@@H](O)[C@H]2O)n1 [Ribavirin],7.68
6,CN1CCN(CCCN2c3ccccc3Sc3ccc(Cl)cc32)CC1 [Prochlorperazine dimaleate],4.44
7,CN/C(=N\CCSCc1nc[nH]c1C)NC#N [Cimetidine],5.88
8,CC(=O)S[C@@H]1CC2=CC(=O)CC[C@]2(C)[C@H]2CC[C@@]3(C)[C@@H](CC[C@@]34CCC(=O)O4)[C@H]12 [Spironolactone],11.7
9,Cc1ccsc1C(=CCCN1CCC[C@@H](C(=O)O)C1)c1sccc1C [Tiagabine hydrochloride],20.4
10,CC[C@H]1OC(=O)[C@H](C)[C@@H](O[C@H]2C[C@@](C)(OC)[C@@H](O)[C@H](C)O2)[C@H](C)[C@@H](O[C@@H]2O[C@H](C)C[C@H](N(C)C)[C@H]2O)[C@](C)(O)C[C@@H](C)CN(C)[C@H](C)[C@@H](O)[C@]1(C)O [Azithromycin],-11.1
11,COc1c(C)c2c(c(O)c1C/C=C(\C)CCC(=O)OCCN1CCOCC1)C(=O)OC2 [Mycophenolate mofetil],12.2
12,CC(C)[C@H]1CC[C@H](C(=O)N[C@H](Cc2ccccc2)C(=O)O)CC1 [Nateglinide],12.8
13,CC(C)OC(=O)C(C)(C)Oc1ccc(C(=O)c2ccc(Cl)cc2)cc1 [Fenofibrate],16.3
14,CC(C)CN(C[C@@H](O)[C@H](Cc1ccccc1)NC(=O)O[C@H]1CO[C@H]2OCC[C@H]21)S(=O)(=O)c1ccc(N)cc1 [Darunavir],4.11
15,CCOC(=O)[C@H](CCc1ccccc1)N[C@H]1CCc2ccccc2N(CC(=O)O)C1=O [Benazepril hydrochloride],13
16,COc1cc2nc(N3CCN(C(=O)C4COc5ccccc5O4)CC3)nc(N)c2cc1OC (stereo not given) [Doxazosin mesylate],-7.06
17,Cc1cccc(C)c1OCC(C)N (stereo not given) [Mexiletine hydrochloride],3.43
18,CN1CCC[C@@H]1Cc1c[nH]c2ccc(CCS(=O)(=O)c3ccccc3)cc12 [Eletriptan hydrobromide],4.39
19,C[C@]12CC[C@@H]3c4ccc(O)cc4C[C@@H](CCCCCCCCC[S+]([O-])CCCC(F)(F)C(F)(F)F)[C@H]3[C@@H]1CC[C@@H]2O (stereo not given in full),-3.73
20,CCC(=O)O[C@]1(C(=O)SCF)[C@H](C)C[C@H]2[C@@H]3C[C@H](F)C4=CC(=O)C=C[C@]4(C)[C@@]3(F)[C@@H](O)C[C@@]21C [Fluticasone propionate],-12.2
